Reference: PubChem BioAssay (Tox21)
Records with an inconclusive call do not appear. The source holds several records for some structures; these can differ, active in one and inactive in another. The source made the active and inactive calls. Unless noted, calls come from the whole dose curve; as a rule, active = well fitted curve in the direction sought with a large enough effect in the repeat runs; inconclusive = weak or mixed curves; inactive = no such curve, though single readings can be large; an effect the other way counts as inactive or inconclusive.

Legend:
[1] = qHTS assay for small molecules that induce genotoxicity in human embryonic kidney cells expressing luciferase-tagged ATAD5 (AID 651632); note: nearly all actives have a fitted effect of over 15% in size; note: potency is the fitted concentration of half-maximal effect
In short: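 Luminescent reporter readout, HEK293T ATAD5-luc line: 16 hr drug exposure (37C, 5% CO2) followed by Amplite, 30 min RT.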

[2] = qHTS assay for small molecules that induce genotoxicity in human embryonic kidney cells expressing luciferase-tagged ATAD5 - cell viability (AID 651634; calls by dose curve; note: nearly all actives have a fitted effect of over 25% in size; note: potency is the fitted concentration of half-maximal effect)
In short: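 Viability read: CellTiter-Fluor fluorescence, 30 min at 37C. Cells: HEK293T, luciferase-tagged ATAD5. Exposure: 15.5 hr, 37C, 5% CO2, compound or DMSO vehicle.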

[3] = qHTS assay for small molecule disruptors of the mitochondrial membrane potential - cell viability (AID 720634; calls by dose curve;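 note: human HepG2 liver cancer cells; series mostly up to about 83 µM; nearly all actives have a fitted effect of over 20% in size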)
In short: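 HepG2, 1 hr compound, 37 C. ATP luminescence via CellTiter-Glo, 30 min RT, same well as m-MPI.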

[4] = qHTS assay to test for compound auto fluorescence at 590 nm (red) in HepG2 cells (AID 720674)
In short: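 1 hr compound incubation on HepG2 cells, 37 C, 5% CO2; plate read ex 540 nm / em 590 nm; intensities reported as Rose Bengal sodium equivalents.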

[5] = qHTS assay to test for compound auto fluorescence at 535 nm (green) in HepG2 cells (AID 720675); note: potency is the fitted concentration of half-maximal effect
[6] = qHTS assay to test for compound auto fluorescence at 460 nm (blue) in HEK293 cells (AID 720678)
In short: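 Blue read-out at excitation 405 nm and emission 460 nm follows overnight compound exposure of HEK293 cells at 37C in 5% CO2. Activity is given as auto fluorescence equivalency to triamterene.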

[7] = qHTS assay to test for compound auto fluorescence at 590 nm (red) in HEK293 cells (AID 720679)
In short: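 Red channel, Ex/Em 540/590nm; signal expressed as equivalency to Rose Bengal sodium. HEK293, 2,000 cells/well, 10% dialyzed FBS; 23 nL compound pinned after 4-5 hr attachment; overnight 37C/5% CO2 before reading.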

[8] = qHTS assay to test for compound auto fluorescence at 535 nm (green) in HEK293 cells (AID 720680); note: potency is the fitted concentration of half-maximal effect
[9] = qHTS assay to test for compound auto fluorescence at 535 nm (green) in HEK293 cell free culture (AID 720682); note: potency is the fitted concentration of half-maximal effect
In short: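 Each library compound, or DMSO control, is added by pintool to medium alone, comprising DMEM and 10% FBS. Emission at 535 nm following 485 nm excitation is quantified against fluorescein.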

[10] = qHTS assay to test for compound auto fluorescence at 590 nm (red) in HepG2 cell free culture (AID 720684)
In short: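 Plate contents were MEM with 10% FBS plus test compound or DMSO, no cells. Fluorescence was recorded with 540 nm excitation and 590 nm emission.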

[11] = qHTS assay to test for compound auto fluorescence at 460 nm (blue) in HepG2 cell free culture (AID 720685)
In short: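 Compound (23 nL) or DMSO pinned into cell-free MEM with 10% FBS; blue fluorescence read at 405/460 nm excitation/emission, expressed as auto-fluorescence equivalency to triamterene.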

[12] = qHTS assay to test for compound auto fluorescence at 535 nm (green) in HepG2 cell free culture (AID 720686); note: potency is the fitted concentration of half-maximal effect
[13] = qHTS assay to test for compound auto fluorescence at 460 nm (blue) in HepG2 cells (AID 720687)
In short: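 Blue-channel autofluorescence (Ex/Em 405/460 nm, triamterene-equivalent) was measured after 1 hr compound exposure at 37 C, 5% CO2. Cells were HepG2, plated overnight at 37 C in MEM plus 10% FBS.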

[14] = qHTS assay to identify small molecule antagonists of the glucocorticoid receptor (GR) signaling pathway - cell viability counter screen (AID 720693); note: nearly all actives have a fitted effect of over 55% in size; note: potency is the fitted concentration of half-maximal effect
[15] = target: Aromatase (Homo sapiens) (UniProt P11511); assay: qHTS assay to identify aromatase inhibitors (AID 743083); note: nearly all actives have a fitted effect of over 55% in size; note: potency is the fitted concentration of half-maximal effect; for activity, negative = inhibition: series mostly up to about 70 µM
Chain of Aromatase (Homo sapiens) (P11511 whole entry, looked up): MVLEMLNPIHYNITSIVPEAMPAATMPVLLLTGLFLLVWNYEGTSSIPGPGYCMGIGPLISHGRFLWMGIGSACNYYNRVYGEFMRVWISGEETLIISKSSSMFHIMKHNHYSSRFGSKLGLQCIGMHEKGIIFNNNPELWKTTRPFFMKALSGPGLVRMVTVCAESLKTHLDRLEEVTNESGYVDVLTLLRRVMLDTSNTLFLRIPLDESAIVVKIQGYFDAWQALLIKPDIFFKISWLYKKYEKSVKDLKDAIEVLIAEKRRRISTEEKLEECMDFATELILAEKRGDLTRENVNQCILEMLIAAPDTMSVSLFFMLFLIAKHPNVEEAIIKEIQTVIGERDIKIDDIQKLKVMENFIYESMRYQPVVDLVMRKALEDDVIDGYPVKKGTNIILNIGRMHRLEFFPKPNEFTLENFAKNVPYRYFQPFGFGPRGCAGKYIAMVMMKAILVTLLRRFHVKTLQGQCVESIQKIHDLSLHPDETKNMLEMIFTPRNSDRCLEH

[16] = qHTS assay to identify aromatase inhibitors - cell viability counter screen (AID 743084);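 note: cells stimulated with testosterone during compound exposure; nearly all actives have a fitted effect of over 55% in size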; note: potency is the fitted concentration of half-maximal effect
[17] = target: Aryl hydrocarbon receptor (Homo sapiens) (UniProt P35869); assay: qHTS assay to identify small molecule that activate the aryl hydrocarbon receptor (AhR) signaling pathway (AID 743085);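 note: HG2L7.5c1 human HepG2 liver cells with stably integrated DRE-driven firefly reporter; series mostly up to about 70 µM; nearly all actives have a fitted effect of over 15% in size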
Chain of Aryl hydrocarbon receptor (Homo sapiens) (P35869 whole entry, looked up): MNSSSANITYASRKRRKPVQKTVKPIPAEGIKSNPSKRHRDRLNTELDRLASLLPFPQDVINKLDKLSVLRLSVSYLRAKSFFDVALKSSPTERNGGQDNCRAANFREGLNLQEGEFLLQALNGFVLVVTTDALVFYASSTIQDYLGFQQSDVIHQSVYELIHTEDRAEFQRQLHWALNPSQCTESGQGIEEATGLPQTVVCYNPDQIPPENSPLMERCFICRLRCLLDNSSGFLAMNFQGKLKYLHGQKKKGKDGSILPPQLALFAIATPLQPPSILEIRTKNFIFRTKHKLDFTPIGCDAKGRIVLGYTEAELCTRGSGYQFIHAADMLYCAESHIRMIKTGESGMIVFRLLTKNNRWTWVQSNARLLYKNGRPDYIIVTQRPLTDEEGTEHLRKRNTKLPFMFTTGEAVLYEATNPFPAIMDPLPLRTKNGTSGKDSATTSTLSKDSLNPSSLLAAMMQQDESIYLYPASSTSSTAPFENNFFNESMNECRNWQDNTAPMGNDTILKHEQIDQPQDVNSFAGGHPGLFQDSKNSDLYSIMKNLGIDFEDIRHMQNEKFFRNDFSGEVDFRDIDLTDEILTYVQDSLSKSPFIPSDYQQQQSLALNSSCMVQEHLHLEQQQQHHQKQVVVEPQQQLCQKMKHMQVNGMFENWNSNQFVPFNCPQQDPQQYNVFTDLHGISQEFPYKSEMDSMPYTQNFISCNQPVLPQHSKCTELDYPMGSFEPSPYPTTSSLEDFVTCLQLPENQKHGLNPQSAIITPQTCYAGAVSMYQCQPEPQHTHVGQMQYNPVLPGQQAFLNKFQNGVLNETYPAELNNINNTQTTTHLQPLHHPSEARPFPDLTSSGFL
In short: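 Stably transfected human liver carcinoma cells (HG2L7.5c1; 20 DRE-firefly luciferase) were incubated 5 h, dosed, and kept 24 h at 37C. Agonism was scored from increased luciferase luminescence.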

[18] = target: Acetylcholinesterase (Homo sapiens) (UniProt P22303); assay: Acetylcholinesterase (AChE) small molecule antagonists: colormetric cell-based qHTS assay (AID 1347395; calls by dose curve; note: nearly all actives have a fitted effect of over 30% in size; note: potency is the fitted concentration of half-maximal effect)
Chain of Acetylcholinesterase (Homo sapiens) (P22303 whole entry, looked up): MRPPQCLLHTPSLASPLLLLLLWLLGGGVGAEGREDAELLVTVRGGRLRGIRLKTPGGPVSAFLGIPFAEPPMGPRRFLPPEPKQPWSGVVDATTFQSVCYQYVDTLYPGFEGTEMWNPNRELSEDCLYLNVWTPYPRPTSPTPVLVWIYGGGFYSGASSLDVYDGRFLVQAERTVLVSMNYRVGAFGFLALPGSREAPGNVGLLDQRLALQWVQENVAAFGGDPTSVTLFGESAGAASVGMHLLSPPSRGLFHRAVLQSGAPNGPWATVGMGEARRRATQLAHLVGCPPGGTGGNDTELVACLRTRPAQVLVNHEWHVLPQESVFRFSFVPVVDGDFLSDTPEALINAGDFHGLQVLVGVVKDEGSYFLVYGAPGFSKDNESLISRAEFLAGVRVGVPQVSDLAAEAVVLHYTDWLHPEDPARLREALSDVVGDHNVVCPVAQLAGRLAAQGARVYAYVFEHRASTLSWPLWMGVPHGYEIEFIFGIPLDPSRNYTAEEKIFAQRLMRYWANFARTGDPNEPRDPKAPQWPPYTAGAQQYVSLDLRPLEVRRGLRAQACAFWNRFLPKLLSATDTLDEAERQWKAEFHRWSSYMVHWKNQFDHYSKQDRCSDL
In short: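 After overnight attachment at 37 C, SH-SY5Y cells get 30 min compound exposure; detection cocktail (acetylthiocholine, DTNB) then incubates 90 min at 37 C, and absorbance reflects AChE-generated thiocholine.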

[19] = target: Acetylcholinesterase (Homo sapiens) (UniProt P22303); assay: Acetylcholinesterase (AChE) small molecule antagonists: enzyme-based qHTS assay (AID 1347397; calls by dose curve; note: nearly all actives have a fitted effect of over 55% in size); details: Potency: AChE enzyme activity inhibition; outcome: AChE enzyme activity inhibition
In short: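 Absorbance-based detection of thiocholine with DTNB served as the read-out. Recombinant human AChE was exposed to compound for 30 min at RT before a 10 min RT incubation with acetylthiocholine.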

[20] = target: Acetylcholinesterase (Homo sapiens) (UniProt P22303); assay: Acetylcholinesterase (AChE) small molecule antagonists: fluorescence cell-based qHTS assay (AID 1347398; calls by dose curve; note: nearly all actives have a fitted effect of over 50% in size); details: Potency: AChE activity; outcome: AChE activity
In short: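 Fluorimetric cell-based assay: intact SH-SY5Y cells, 30 min compound preincubation at 37 C, acetylthiocholine substrate with thiol probe Thiolite Green, 40 min RT development, fluorescence 490/520 nm.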
% is set by controls: 0 for no effect and ±100 for the full control effect; tags give direction and shape of the fitted curve or compound fluorescence and quenching.

Clc1ccc(C(Cn2ccnc2)OCc2csc3c(Cl)cccc23)c(Cl)c1 (stereo not drawn)
active: Potency [15] 4.03 µM
inactive: Potency [1] | Potency [2] | Potency [3] | outcome [4] | Potency [5] | Potency [6] | outcome [7] | Potency [8] | Potency [9] | outcome [10] | Potency [11] | Potency [12] | Potency [13] | Potency [14] | Potency [16] | Potency [17]

CCN1C[C@]2(COC)[C@H](O)C[C@H](OC)[C@@]34[C@@H]5C[C@@]6(O)[C@H](OC(=O)c7ccccc7)[C@@H]5[C@@](OC(C)=O)([C@@H]([C@H](OC)[C@H]23)[C@@H]14)[C@@H](O)[C@@H]6OC
inactive: Potency [1] | Potency [2] | Potency [3] | outcome [4] | Potency [5] | Potency [6] | outcome [7] | Potency [8] | Potency [9] | outcome [10] | Potency [11] | Potency [12] | Potency [13] | Potency [14] | Potency [15] | Potency [16] | Potency [17]

C[C@]12CC[C@H](O)C[C@H]1CC[C@@H]1[C@@H]2CC[C@]2(C)[C@@H](c3ccc(=O)oc3)C[C@H]3O[C@]132
inactive: Potency [1] | Potency [3] | outcome [4] | Potency [5] | outcome [7] | Potency [8] | Potency [9] | outcome [10] | Potency [11] | Potency [12] | Potency [13] | Potency [15] | Potency [16] | Potency [17]
active: Potency [2] 2.11 µM | Potency [14] 2.68 µM

Cc1ccc(/C(=C\CN2CCCC2)c2ccccn2)cc1
inactive: Potency [18] | Potency [19] | Potency [20]

COc1ccc2c3c1O[C@H]1C(=O)CC[C@H]4[C@@H](C2)N(C)CC[C@]314
inactive: Potency [1] | Potency [2] | Potency [3] | outcome [4] | Potency [5] | Potency [6] | outcome [7] | Potency [8] | Potency [9] | outcome [10] | Potency [11] | Potency [12] | Potency [13] | Potency [14] | Potency [15] | Potency [16]

CC(=O)OCC(=O)[C@@]12N=C(C)O[C@@H]1C[C@H]1[C@@H]3CCC4=CC(=O)C=C[C@]4(C)[C@H]3[C@@H](O)C[C@@]12C
inactive: Potency [18] | Potency [19]

CCC(C)(S(=O)(=O)CC)S(=O)(=O)CC
inactive: Potency [1] | Potency [2] | outcome [4] | Potency [5] | Potency [6] | outcome [7] | Potency [8] | Potency [9] | outcome [10] | Potency [11] | Potency [12] | Potency [13] | Potency [14] | Potency [15] | Potency [16] | Potency [17]

NCCNCCNCCNCCN
active: Potency [18] 79.3 µM
inactive: activity, negative = inhibition [18] 4.34% [at 10.5 µM] | Potency [19] | activity change, negative = inhibition [20] 0.135% [at 10.5 µM]

NC1=NC(=O)N2CC12 (stereo not drawn)
inactive: Potency [1] | Potency [2] | Potency [3] | outcome [4] | Potency [5] | Potency [6] | outcome [7] | Potency [8] | Potency [9] | outcome [10] | Potency [11] | Potency [12] | Potency [13] | Potency [14] | Potency [15] | Potency [16] | Potency [17]

O=C1OC2(c3cc(Br)c(O)cc3Oc3c2cc(Br)c(O)[c]3[Hg])c2ccccc21 (stereo not drawn)
active: Potency [5] 10 µM | Potency [8] 10 µM [fluorescent] | Potency [9] 10 µM [fluorescent] | Potency [12] 10 µM [fluorescent]
inactive: Potency [1] | Potency [2] | Potency [3] | Potency [6] | Potency [11] | Potency [13] | Potency [14] | Potency [15] | Potency [16] | Potency [17]

O=C(CCCCC(=O)Nc1c(I)cc(I)c(C(=O)O)c1I)Nc1c(I)cc(I)c(C(=O)O)c1I
inactive: Potency [18] | Potency [19]

CN(C)[C@H](Cc1ccccc1)c1ccccc1
inactive: Potency [1] | Potency [2] | Potency [3] | Potency [5] | Potency [6] | outcome [7] | Potency [8] | Potency [9] | outcome [10] | Potency [11] | Potency [12] | Potency [14] | Potency [15] | Potency [16] | Potency [17]

O=C1C=C2C=C[C@@H]3C[C@@]2(O1)[C@H]1CCCCN31
active: Potency [1] 6.68 µM | Potency [2] 18.8 µM | Potency [15] 13.3 µM | Potency [16] 23.7 µM
inactive: Potency [3] | outcome [4] | Potency [5] | Potency [6] | outcome [7] | Potency [8] | Potency [9] | outcome [10] | Potency [11] | Potency [12] | Potency [13] | Potency [14] | Potency [17]

O=C(O)c1cc(C(=O)O)cc(S(=O)(=O)O)c1
inactive: Potency [18] | Potency [19] | Potency [20]

CC(C)(C)Cl
inactive: Potency [18] | Potency [19] | Potency [20]

OC(c1ccccc1)(c1ccccc1)C1CN2CCC1CC2 (stereo not drawn)
inactive: Potency [1] | Potency [2] | Potency [3] | outcome [4] | Potency [5] | Potency [6] | outcome [7] | Potency [8] | Potency [9] | outcome [10] | Potency [11] | Potency [12] | Potency [13] | Potency [14] | Potency [15] | Potency [16] | Potency [17]

CC(C(=O)O)c1ccc2c(c1)CC(=O)c1ccccc1S2 (stereo not drawn)
inactive: Potency [18] | Potency [19] | Potency [20]

Cn1ccc2cc3c(cc21)CCN3C(=O)Nc1cccnc1
inactive: activity, negative = inhibition [18] -3.7% [at 23.6 µM] | activity change, negative = inhibition [19] -19.7% [at 23.6 µM] | activity change, negative = inhibition [20] -28.9% [at 23.8 µM]

COc1ccc(-c2nc3ccc(C4=NNC(=O)CC4C)cc3[nH]2)cc1 (stereo not drawn)
inactive: Potency [18] | Potency [19]

Oc1ccc2c3c1O[C@H]1[C@@H](O)CC[C@@]4(O)[C@@H](C2)N(CC2CCC2)CC[C@]314
inactive: Potency [1] | Potency [2] | Potency [3] | outcome [4] | Potency [5] | Potency [6] | outcome [7] | Potency [8] | Potency [9] | outcome [10] | Potency [11] | Potency [12] | Potency [13] | Potency [14] | Potency [15] | Potency [16] | Potency [17]

CC(C)[C@@]1(NC(=O)[C@@H]2C[C@@H]3c4cccc5[nH]cc(c45)C[C@H]3N(C)C2)O[C@@]2(O)[C@@H]3CCCN3C(=O)[C@H](Cc3ccccc3)N2C1=O
inactive: Potency [1] | Potency [3] | outcome [4] | Potency [5] | Potency [6] | outcome [7] | Potency [8] | outcome [10] | Potency [11] | Potency [12] | Potency [14] | Potency [15] | Potency [16] | Potency [17]
